# Screening results as filed in PubChem BioAssay.
# Rows were chosen to be rich in hits. Some 8% of all compounds tested hit in one or more screens of this group.
# KB-V1 cytotox – KB-V1 MDR subline cytotoxicity; KB-V1 MDR cells viability, CellTiter-Glo, 72 h; Potency, µM (highest dose often 46.1 µM), hits mostly cytotoxic; AID 1347076; 400,000 tested, 3.4% active; further: on the % scale 0 is the no-effect control and ±100 the full control effect; nearly all actives have a fitted effect of over 60% in size
#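 Following 72 h at 37 degrees C with compound, KB-V1 cell viability was read by CellTiter-Glo luminescence, medium being phenol-red-free DMEM plus 10% FBS; concentration-response parameters came from normalized, curve-fitted qHTS data.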
# HT1080-NT tox – kills 2HG-producing HT-1080-NT fibrosarcoma cells; HT-1080-NT fibrosarcoma viability, CellTiter-Glo ATP luminescence, 48 h; Potency, µM (top dose mostly 46.1 µM), inactives show top-dose activity, negative = less viability, usual class: cytotoxic; 360,000 tested, 1.6% active;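 further: NT is the 2HG producing partner of a matched IDH1 knockdown line; 0% = DMSO-treated cells and -100% = media-only wells without cells; nearly all actives have a fitted effect of over 55% in size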
#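 Fibrosarcoma NT cells, 750 per well in 5% FBS RPMI, were exposed to compound for 48 hours. Viability: CellTiter-Glo luminescence.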
# MCF10A rerep – induces DNA re-replication in MCF 10a normal breast cells | Potency, µM (series often up to 46.1 µM), without a hit: top-dose activity, positive = re-replication, hits mostly activators | 350,000 tested, 2.9% active | MCF 10A DNA re-replication, Hoechst nuclear intensity, 48 h; further: % of control where 0% means no effect; nearly all actives have a fitted effect of over 50% in size
# SW480 rerep – inducers of DNA re-replication in SW480 colon cancer cells; SW480 DNA re-replication, Hoechst DNA content imaging, 48 h; Potency, µM (series often up to 46.1 µM), without a hit: top-dose re-replication activation, actives largely listed as activators; 340,000 tested, 1.8% active; further: % of control where 0% means no effect; nearly all actives have a fitted effect of over 55% in size
#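 Per well, 250 cells were exposed to pinned compound for 48 hr. Nuclear DNA was visualised with Hoechst (40 min, 37 C) and total object intensity recorded by fluorescence scanning.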
# HT1080 IDH1KD tx – HT-1080 IDH1 knockdown cell toxicity (counter line); HT-1080 IDH1 knockdown viability, ATP luminescence, 48 h; 360,000 tested, 2% active; Potency, µM (series often up to 46.1 µM), inactives show at the highest dose activity, negative = toxicity, usual class: cytotoxic;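 further: 0% = DMSO wells and -100% = cell-free medium wells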
#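 Cytotoxicity counter-line: IDH1KD HT-1080, 48 h, CellTiter-Glo. Curves classed by r2, magnitude and activity.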
# KB-3-1 cytotox – KB-3-1 parental cell cytotoxicity; KB-3-1 viability, CellTiter-Glo ATP luminescence, 72 h; Potency, µM (doses to about 46.1 µM), most hits filed as cytotoxic; 400,000 tested, 1.4% active; AID 1347075; further: on the % scale 0 is the no-effect control and ±100 the full control effect; nearly all actives have a fitted effect of over 60% in size
#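 Using CellTiter-Glo luminescence, growth of non-resistant KB-3-1 adenocarcinoma cells is assessed 72 h after pin-tool compound addition at 37 °C. Normalized responses across the concentration series yield fitted curves.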
# Starred values were filed as active, the others as inactive; i = inactive; ? = inconclusive; . = no result shown; ! = a repeat was not active. The call rests on the fitted dose curve; in most records, active means well fitted curve in the direction sought with a large enough effect; inconclusive means small, poorly fitted or top-dose-only effect, or another doubt; inactive means no such curve, though single readings can be large; an effect the other way counts as inactive or inconclusive. Potency means the concentration at half of the fitted maximal effect.
SMILES,KB-V1 cytotox,HT1080-NT tox,MCF10A rerep,SW480 rerep,HT1080 IDH1KD tx,KB-3-1 cytotox
CCCc1nnc(NC(=O)Nc2ccccc2OC)s1,18µM*,2%,0%,1%,12%,i
Cc1ccc(S(=O)(=O)N2CCCOC2CNC(=O)C(=O)NCCN2CCOCC2)cc1 (centres undefined),i,-2%,11%,1%,-5%,i
COc1ccc2c(c1)NC(c1ccc(N(C)C)cc1)c1cccn1-2 (centres undefined),?,-11%,?,18µM*,-19%,i
Cc1[nH]c2ccc(F)cc2c1CCNC(=O)c1cc2cc(Cl)ccc2oc1=O,i,.,.,.,.,i
COc1ccc(CSc2nnnn2Cc2ccccc2)cc1OC,23µM*,3%,?,-4%,2%,i
CCN1CCN(c2ccc(NC(=O)c3cccc(OCc4ccccc4)c3)cc2)CC1,?,-24%,?,?,?,?
Cc1ccc(CSc2nc3ccc(NC(=O)COc4ccccc4)cc3s2)cc1,?,.,.,.,.,i
COc1ccc(NC(=O)c2cc(S(=O)(=O)N3CCCC(C)C3)cn2C)c(OC)c1 (centres undefined),i,.,.,.,.,i
COc1ccc(CCNC(=O)c2cc3c(=O)n4cccc(C)c4nc3n(CC3CCCO3)c2=N)cc1 (centres undefined),i,-3%,9.2µM*,8.2µM*,0%,i
COCCN(CC(=O)Nc1ccccc1C(F)(F)F)C(=O)/C=C/c1cc(Cl)c2c(c1)OCCO2,3.7µM*,-1%,12%,17%,-34%,i
Cc1ccc2c(c1)-c1c(cnn1CC(=O)N1CCN(c3cccc(C(F)(F)F)c3)CC1)CO2,i,.,.,.,.,i
C/C=C/c1ccc(OCC(O)CNCCc2ccc(OC)cc2)c(OC)c1 (centres undefined),i,-12%,20%,?,-16%,i
CCC1=C(c2ccc(C)cc2)S(=O)(=O)N=C1N1CCC(C(=O)NCCc2ccc(Cl)cc2)CC1,i,.,.,.,.,15µM*
Cc1cc(C)cc(S(=O)(=O)Nc2cccc(-c3ccc(N4CCOCC4)nn3)c2)c1,i,.,.,.,.,i
COc1ccc(OC)c(C(=O)c2c(N)c(-c3nc(-c4ccc(C)c(C)c4)cs3)c3ccccn23)c1,i,.,.,.,.,i
COc1ccc(-c2oc3cccnc3c2C#CC2(O)CCCCC2)cc1,i,?,18µM*,27%,?,i
O=C(NCc1ccco1)C1CC(c2cc(C(F)(F)F)cc(C(F)(F)F)c2)=NO1 (centres undefined),10µM*,5.8µM*,6.5µM*,13µM*,2.6µM*,4.1µM*
COc1ccc(-c2c(C#N)c(SCC(=O)Nc3ccc(C)c(C)c3)nc(C)c2C(=O)Nc2ccccc2)cc1OC,i,.,.,.,.,i
COc1ccc(-n2cc(C#N)c(=O)n(Cc3ccc(F)cc3)c2=O)cc1,?,?,?,13µM*,?,i
CC(=O)N1N=C(c2ccco2)CC1c1cccs1 (centres undefined),i,0%,-3%,-2%,8%,i
COc1ccc(C(=O)Oc2c(Sc3ccccc3)c(C)nn2-c2ccccc2)cc1OC,i,.,.,.,.,i
Cn1c(=NC(=O)CN2C(=O)C3CC=CCC3C2=O)sc2ccccc21 (centres undefined),5.2µM*!,14%,8%,-1%,14%,i
NCCCCCCNS(=O)(=O)c1ccc2c(Cl)cccc2c1,i,.,.,.,.,?
Cc1sc(NC(=O)c2ccc(=O)n(C)n2)nc1-c1ccccc1,i,-13%,23µM*,-87%,-17%,i
CC1=C(C(=O)N2CCCCC2)C(c2ccc(Cl)cc2)n2c(nc3ccccc32)N1 (centres undefined),i,.,.,.,.,i
SMILES,KB-V1 cytotox,HT1080-NT tox,MCF10A rerep,SW480 rerep,HT1080 IDH1KD tx,KB-3-1 cytotox
Oc1c(C(c2ccccc2)N2CCOCC2)ccc2ccccc12 (centres undefined),i,-14%,16µM*,?,-19%,?
CC[C@H](C)[C@@H]1NC(=O)[C@H]([C@@H](C)CC)NC(=O)[C@@H](CC(C)C)NC(=O)[C@H](Cc2ccccc2)NC(=O)[C@H](Cc2ccccc2)NC(=O)[C@@H]2CCCN2C(=O)[C@@H]2CCCN2C(=O)[C@H](C(C)C)NC(=O)[C@H](CC(C)C)NC1=O,i,?,21µM*,?,?,?
O=C1CC(c2ccc(F)cc2)CC2=C1C=Nc1ccccc1N2 (centres undefined),?,?,?,2%,?,?
Cc1c(C(=O)Nc2cccc(C#N)c2)sc2nc3n(c(=O)c12)CCCCC3,i,.,.,.,.,i
S=C(NCCN1CCCCC1)Nc1ccc(Br)cc1,i,-10%,0%,16µM*,-15%,i
COc1cc(/C=C/c2nc3ccccc3c(=O)[nH]2)ccc1OC(F)F,i,6%,-1%,0%,-3%,i
N=C(N)SCc1cccc2c(=O)cc(-c3ccccc3)oc12,i,.,.,.,.,?
Cc1cc(I)ccc1Nc1nc(NCCN2CCOCC2)nc(N2CCOCC2)n1,i,.,.,.,.,?
Cc1ccc(C(C)C)c(OCCCN2C(=O)NC(C)(C)C2=O)c1,15µM*,-1%,?,10%,1%,i
COc1ccc(-n2c(=O)c3sc4ccccc4c3n(CC(=O)N3CCCC3)c2=O)cc1,i,.,.,.,.,i
O=C(Cn1nc(-c2ccccc2F)ccc1=O)Nc1ccc(S(=O)(=O)N2CCCCCC2)cc1,13µM*,1%,22%,15µM*,-10%,i
Cc1cc(=O)n(C)c(=O)n1CCCCCOc1cccc([N+](=O)[O-])c1,8.2µM*,1%,5%,-7%,6%,i
Cc1cccc(NC(c2nnc(-c3ccccc3)o2)c2ccc(F)cc2Cl)c1C (centres undefined),i,.,.,.,.,i
CN1CCc2c(n(CC(O)CNCc3ccccc3)c3ccccc23)C1=O (centres undefined),i,?,1%,4%,?,i
C#CCSc1nc(Cc2ccc(Cl)cc2)nc2ccccc12,16µM*,7%,?,1%,-2%,i
O=S(=O)(Nc1ccc(-c2nnc(SCc3ccc(Cl)cc3)o2)cc1)c1ccccc1,i,0%,21µM*,7%,-1%,i
COc1cc(/C=N/N2CCOCC2)ccc1OCc1ccc(Cl)cc1,i,1%,29%,1%,-2%,i
Cc1ccccc1C(=O)N/N=C/c1ccc(Sc2ccccn2)o1,21µM*,-9%,-6%,0%,0%,i
Cc1cccn2c(=O)c3cc(C#N)c(=O)n(-c4nnc(SCc5ccc(F)cc5)s4)c3nc12,i,.,.,.,.,i
